Assay results from paper PMC7862700, “An all-to-all approach to the identification of sequence-specific readers for epigenetic DNA modifications on cytosine”.

Tests used:
Test in all cases: DAPPL (digital affinity profiling via proximity ligation, sequencing); 10 mM Tris-HCl pH 7.5, 50 mM NaCl, 1 mM DTT, 4% glycerol, room temperature, 30 min; GST-TFs on glutathione beads, 16-mer random dsDNA library, 0.1% formaldehyde crosslink after washing; high values mean tight binding
[1] = biological target: T1, FEV (Homo sapiens, UniProt Q99581 1-238); settings: protein: recombinant; tags: N-terminal GST; dsDNA, one strand shown
T1 sequence: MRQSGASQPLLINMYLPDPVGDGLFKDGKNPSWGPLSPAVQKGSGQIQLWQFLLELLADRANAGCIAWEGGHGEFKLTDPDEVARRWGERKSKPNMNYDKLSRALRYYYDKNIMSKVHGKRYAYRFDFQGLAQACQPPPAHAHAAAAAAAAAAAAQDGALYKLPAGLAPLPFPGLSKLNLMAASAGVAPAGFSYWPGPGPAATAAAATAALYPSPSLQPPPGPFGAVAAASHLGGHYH
How it was run: (§1)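 Each value of binding signal is a hexamer's read frequency for a factor divided by the same hexamer's frequency in the tag-only sample. Barcoded, bead-captured GST fusions of human transcription factors made in yeast were pooled with that sample and incubated with 200 nmole of a random double-stranded 16-mer DNA library in Tris/NaCl/DTT/glycerol buffer at room temperature for 30 min. Washing, 0.1% formaldehyde crosslinking, proximity ligation, PCR and Illumina NextSeq500 sequencing followed.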

[2] = biological target: ETV5 (Homo sapiens, UniProt P41161 1-510); settings: protein: recombinant; tags: N-terminal GST; dsDNA, one strand shown
Chain of ETV5 (P41161 whole entry): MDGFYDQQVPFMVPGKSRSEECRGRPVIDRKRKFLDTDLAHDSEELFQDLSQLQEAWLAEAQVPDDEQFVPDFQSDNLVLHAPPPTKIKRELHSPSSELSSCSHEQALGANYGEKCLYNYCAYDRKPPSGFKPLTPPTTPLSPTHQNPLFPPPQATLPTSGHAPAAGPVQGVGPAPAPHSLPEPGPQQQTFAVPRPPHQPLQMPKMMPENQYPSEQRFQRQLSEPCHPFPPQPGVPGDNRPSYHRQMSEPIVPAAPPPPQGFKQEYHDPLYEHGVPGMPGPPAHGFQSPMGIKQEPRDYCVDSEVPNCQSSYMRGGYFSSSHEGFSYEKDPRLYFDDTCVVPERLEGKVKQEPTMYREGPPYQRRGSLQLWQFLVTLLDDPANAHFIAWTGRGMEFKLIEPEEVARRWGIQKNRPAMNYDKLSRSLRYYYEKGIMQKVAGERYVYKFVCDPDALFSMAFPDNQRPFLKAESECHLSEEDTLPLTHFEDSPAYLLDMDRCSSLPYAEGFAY
How it was run: as §1

[3] = biological target: HSF1 (Homo sapiens, UniProt Q00613 1-529); settings: protein: recombinant; tags: N-terminal GST; chain copies: 3; dsDNA, one strand shown
Chain of HSF1 (Q00613 whole entry): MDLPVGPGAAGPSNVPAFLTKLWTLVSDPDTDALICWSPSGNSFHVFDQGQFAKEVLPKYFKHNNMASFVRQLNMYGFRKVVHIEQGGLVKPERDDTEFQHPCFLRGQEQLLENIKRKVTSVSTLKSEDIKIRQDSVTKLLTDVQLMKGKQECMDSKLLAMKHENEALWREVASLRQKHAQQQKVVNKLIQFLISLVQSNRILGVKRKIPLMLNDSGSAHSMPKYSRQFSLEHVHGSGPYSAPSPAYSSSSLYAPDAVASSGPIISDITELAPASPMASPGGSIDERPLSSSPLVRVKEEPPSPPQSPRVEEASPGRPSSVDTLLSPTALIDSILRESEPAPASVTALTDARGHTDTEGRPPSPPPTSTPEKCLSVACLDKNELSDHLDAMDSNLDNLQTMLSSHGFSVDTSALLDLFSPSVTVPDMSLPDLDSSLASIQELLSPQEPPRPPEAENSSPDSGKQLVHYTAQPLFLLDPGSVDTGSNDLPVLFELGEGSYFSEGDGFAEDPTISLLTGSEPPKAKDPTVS
How it was run: as §1

[4] = biological target: T2, SPIC (Homo sapiens, UniProt Q8N5J4 1-248); settings: protein: recombinant; tags: N-terminal GST; dsDNA, one strand shown
T2 sequence: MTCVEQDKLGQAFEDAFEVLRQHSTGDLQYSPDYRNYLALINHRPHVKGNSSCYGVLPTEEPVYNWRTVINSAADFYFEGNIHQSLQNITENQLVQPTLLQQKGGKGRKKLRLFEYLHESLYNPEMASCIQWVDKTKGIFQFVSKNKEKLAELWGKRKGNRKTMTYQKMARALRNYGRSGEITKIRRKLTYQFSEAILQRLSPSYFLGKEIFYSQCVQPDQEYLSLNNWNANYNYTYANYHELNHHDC
How it was run: as §1

[5] = biological target: ELF4 (Homo sapiens, UniProt Q99607 1-663); settings: protein: recombinant; tags: N-terminal GST; dsDNA, one strand shown
Chain of ELF4 (Q99607 whole entry): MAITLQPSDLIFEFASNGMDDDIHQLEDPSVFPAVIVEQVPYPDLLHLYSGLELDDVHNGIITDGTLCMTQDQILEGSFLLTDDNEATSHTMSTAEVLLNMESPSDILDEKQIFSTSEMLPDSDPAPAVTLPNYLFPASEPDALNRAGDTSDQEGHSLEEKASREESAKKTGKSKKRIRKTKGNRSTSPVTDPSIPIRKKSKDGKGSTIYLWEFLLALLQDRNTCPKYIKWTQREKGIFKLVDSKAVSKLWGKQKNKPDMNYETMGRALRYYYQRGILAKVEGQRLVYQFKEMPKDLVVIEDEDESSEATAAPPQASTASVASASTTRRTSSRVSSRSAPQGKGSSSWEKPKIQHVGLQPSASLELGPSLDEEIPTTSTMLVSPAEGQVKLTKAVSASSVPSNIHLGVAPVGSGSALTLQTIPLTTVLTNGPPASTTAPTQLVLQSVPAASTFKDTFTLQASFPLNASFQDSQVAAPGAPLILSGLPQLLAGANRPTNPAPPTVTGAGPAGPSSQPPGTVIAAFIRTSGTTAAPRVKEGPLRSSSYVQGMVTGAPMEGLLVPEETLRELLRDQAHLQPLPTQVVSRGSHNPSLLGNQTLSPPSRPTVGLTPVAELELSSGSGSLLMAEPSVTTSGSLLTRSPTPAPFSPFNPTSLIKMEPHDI
How it was run: as §1

[6] = biological target: T3, ELK4 (Homo sapiens, UniProt P28324-2 1-405); settings: protein: recombinant; tags: N-terminal GST; dsDNA, one strand shown
T3 sequence: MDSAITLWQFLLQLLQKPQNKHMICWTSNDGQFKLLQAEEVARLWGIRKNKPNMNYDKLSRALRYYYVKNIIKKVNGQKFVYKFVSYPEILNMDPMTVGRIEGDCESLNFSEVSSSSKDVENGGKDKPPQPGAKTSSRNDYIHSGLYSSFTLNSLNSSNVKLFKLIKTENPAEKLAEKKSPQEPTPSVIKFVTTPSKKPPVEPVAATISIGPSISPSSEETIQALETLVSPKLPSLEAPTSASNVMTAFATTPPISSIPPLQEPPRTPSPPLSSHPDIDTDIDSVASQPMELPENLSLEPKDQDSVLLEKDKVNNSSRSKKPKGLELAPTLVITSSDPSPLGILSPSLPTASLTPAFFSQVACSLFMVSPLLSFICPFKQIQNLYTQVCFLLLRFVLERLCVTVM
How it was run: as §1

[7] = biological target: T4, ETV2 (Homo sapiens, UniProt O00321 1-342); settings: protein: recombinant; tags: N-terminal GST; dsDNA, one strand shown
T4 sequence: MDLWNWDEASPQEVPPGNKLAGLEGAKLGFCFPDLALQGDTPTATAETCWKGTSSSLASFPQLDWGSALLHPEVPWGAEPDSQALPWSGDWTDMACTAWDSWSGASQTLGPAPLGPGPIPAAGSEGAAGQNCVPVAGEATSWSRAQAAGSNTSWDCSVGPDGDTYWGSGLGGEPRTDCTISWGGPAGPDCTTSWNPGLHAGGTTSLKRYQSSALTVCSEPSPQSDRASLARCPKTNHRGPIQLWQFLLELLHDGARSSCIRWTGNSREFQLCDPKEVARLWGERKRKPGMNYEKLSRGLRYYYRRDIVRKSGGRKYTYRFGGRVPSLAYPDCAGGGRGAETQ
How it was run: as §1

[8] = biological target: T5, ELF3 (Homo sapiens, UniProt P78545 1-371); settings: protein: recombinant; tags: N-terminal GST; dsDNA, one strand shown
T5 sequence: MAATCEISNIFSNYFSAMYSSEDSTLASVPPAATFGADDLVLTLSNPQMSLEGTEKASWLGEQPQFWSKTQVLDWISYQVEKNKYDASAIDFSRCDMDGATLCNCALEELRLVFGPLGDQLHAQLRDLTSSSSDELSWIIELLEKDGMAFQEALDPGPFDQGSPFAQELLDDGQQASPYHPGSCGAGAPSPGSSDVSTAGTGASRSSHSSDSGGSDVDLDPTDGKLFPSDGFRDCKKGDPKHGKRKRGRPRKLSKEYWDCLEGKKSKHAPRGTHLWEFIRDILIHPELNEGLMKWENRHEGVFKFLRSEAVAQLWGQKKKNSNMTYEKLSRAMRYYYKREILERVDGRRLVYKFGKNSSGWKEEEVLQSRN
How it was run: as §1

[9] = biological target: CRX (Homo sapiens, UniProt O43186 1-299); settings: protein: recombinant; tags: N-terminal GST; dsDNA, one strand shown
Chain of CRX (O43186 whole entry): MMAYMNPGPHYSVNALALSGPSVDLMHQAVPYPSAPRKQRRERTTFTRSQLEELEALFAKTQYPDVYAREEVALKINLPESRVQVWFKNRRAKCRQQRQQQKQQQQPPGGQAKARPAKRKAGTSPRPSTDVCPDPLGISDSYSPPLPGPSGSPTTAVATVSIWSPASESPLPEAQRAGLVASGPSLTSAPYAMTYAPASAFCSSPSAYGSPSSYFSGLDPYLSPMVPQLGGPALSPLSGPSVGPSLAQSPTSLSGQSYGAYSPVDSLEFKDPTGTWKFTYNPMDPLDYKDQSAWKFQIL
How it was run: as §1

[10] = biological target: ETV1 (Homo sapiens, UniProt P50549 1-477); settings: protein: recombinant; tags: N-terminal GST; dsDNA, one strand shown
Chain of ETV1 (P50549 whole entry): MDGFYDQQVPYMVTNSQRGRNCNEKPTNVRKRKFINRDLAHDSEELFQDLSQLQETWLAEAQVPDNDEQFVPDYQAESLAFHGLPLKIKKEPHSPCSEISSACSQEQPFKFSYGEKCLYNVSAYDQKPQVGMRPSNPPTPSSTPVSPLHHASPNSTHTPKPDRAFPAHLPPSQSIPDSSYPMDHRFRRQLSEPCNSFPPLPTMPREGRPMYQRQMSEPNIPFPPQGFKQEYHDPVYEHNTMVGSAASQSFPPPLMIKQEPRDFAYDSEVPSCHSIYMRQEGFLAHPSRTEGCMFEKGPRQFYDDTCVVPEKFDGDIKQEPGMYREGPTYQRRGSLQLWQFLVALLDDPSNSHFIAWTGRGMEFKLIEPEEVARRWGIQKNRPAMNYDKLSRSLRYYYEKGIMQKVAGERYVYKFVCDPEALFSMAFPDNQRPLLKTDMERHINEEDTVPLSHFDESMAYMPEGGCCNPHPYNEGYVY
How it was run: as §1

[11] = biological target: T6, ERF (Homo sapiens, UniProt P50548 1-548); settings: protein: recombinant; tags: N-terminal GST; dsDNA, one strand shown
T6 sequence: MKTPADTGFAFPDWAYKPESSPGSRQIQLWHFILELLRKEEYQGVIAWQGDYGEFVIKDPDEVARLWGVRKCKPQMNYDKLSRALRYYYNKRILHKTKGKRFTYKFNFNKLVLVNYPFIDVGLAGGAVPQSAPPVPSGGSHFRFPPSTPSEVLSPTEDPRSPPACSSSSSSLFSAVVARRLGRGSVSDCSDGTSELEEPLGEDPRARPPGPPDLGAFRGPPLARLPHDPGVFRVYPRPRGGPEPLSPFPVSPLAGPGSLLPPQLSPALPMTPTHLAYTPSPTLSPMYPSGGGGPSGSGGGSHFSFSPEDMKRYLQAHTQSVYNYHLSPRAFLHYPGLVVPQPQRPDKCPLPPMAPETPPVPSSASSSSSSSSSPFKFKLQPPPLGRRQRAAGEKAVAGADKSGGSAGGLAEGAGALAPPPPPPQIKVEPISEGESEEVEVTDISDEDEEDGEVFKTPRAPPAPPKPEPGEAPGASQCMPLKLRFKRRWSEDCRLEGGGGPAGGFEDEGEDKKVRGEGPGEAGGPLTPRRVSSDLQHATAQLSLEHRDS
How it was run: as §1

[12] = biological target: T7, ETV3L (Homo sapiens, UniProt Q6ZN32 1-361); settings: protein: recombinant; tags: N-terminal GST; dsDNA, one strand shown
T7 sequence: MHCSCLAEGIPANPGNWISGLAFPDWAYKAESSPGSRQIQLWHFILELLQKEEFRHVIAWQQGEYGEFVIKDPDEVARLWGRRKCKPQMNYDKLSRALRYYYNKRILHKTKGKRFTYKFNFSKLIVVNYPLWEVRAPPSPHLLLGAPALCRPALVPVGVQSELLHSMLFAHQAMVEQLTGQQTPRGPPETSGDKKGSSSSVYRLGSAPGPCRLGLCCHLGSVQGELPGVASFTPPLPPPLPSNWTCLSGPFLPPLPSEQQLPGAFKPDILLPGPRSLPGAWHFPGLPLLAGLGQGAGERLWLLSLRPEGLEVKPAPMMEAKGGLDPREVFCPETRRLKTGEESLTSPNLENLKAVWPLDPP
How it was run: as §1

[13] = biological target: T8, ETS2 (Homo sapiens, UniProt P15036 1-469); settings: protein: recombinant; tags: N-terminal GST; dsDNA, one strand shown
T8 sequence: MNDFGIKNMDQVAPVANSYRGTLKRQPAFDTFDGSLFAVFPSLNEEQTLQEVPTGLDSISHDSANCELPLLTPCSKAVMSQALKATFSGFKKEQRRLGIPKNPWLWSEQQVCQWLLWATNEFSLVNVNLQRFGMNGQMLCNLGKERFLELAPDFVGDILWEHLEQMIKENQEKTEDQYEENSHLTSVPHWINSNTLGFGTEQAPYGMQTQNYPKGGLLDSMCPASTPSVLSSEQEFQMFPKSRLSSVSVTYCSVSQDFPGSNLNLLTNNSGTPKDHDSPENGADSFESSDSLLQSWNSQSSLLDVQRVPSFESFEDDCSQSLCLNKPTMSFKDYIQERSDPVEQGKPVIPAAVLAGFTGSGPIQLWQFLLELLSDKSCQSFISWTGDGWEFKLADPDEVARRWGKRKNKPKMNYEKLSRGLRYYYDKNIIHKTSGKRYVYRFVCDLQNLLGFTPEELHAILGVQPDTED
How it was run: as §1

[14] = biological target: T9, SPDEF (Homo sapiens, UniProt O95238 1-335); settings: protein: recombinant; tags: N-terminal GST; dsDNA, one strand shown
T9 sequence: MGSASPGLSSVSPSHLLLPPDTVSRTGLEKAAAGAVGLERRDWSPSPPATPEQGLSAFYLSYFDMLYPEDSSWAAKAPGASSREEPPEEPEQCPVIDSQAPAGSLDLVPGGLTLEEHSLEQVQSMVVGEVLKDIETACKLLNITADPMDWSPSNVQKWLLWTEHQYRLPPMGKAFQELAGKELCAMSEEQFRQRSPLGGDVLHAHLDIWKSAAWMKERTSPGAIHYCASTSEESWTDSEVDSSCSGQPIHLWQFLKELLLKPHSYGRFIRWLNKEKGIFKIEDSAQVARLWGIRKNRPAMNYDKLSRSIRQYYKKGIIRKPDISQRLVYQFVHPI
How it was run: as §1

[15] = biological target: T10, ETV7 (Homo sapiens, UniProt Q9Y603 1-341); settings: protein: recombinant; tags: N-terminal GST; dsDNA, one strand shown
T10 sequence: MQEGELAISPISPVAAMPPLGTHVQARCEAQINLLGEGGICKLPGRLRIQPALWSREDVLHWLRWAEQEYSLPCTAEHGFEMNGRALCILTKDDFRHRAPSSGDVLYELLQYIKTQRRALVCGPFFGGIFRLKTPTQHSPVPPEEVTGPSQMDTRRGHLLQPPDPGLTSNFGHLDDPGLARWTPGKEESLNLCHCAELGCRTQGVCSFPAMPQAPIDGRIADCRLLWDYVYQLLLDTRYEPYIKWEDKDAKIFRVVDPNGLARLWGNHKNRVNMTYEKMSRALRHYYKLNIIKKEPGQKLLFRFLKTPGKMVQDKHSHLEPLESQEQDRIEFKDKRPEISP
How it was run: as §1

[16] = biological target: T11, ELF5 (Homo sapiens, UniProt Q9UKW6-2 1-255); settings: protein: recombinant; tags: N-terminal GST; dsDNA, one strand shown
T11 sequence: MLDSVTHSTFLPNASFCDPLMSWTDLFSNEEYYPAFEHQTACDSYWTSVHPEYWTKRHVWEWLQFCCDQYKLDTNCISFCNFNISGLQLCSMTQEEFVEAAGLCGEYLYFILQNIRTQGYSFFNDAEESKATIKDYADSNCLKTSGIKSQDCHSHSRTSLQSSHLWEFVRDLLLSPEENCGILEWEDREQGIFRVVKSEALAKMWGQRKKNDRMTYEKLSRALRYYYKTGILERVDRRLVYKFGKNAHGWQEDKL
How it was run: as §1

[17] = biological target: T12, ETV3 (Homo sapiens, UniProt P41162-2 1-143); settings: protein: recombinant; tags: N-terminal GST; dsDNA, one strand shown
T12 sequence: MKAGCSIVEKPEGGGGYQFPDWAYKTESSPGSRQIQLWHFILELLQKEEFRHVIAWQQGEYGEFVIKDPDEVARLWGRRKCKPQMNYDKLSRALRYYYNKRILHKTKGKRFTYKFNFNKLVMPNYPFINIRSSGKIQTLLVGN
How it was run: as §1

[18] = biological target: ETV6 (Homo sapiens, UniProt P41212 1-452); settings: protein: recombinant; tags: N-terminal GST; dsDNA, one strand shown
Chain of ETV6 (P41212 whole entry): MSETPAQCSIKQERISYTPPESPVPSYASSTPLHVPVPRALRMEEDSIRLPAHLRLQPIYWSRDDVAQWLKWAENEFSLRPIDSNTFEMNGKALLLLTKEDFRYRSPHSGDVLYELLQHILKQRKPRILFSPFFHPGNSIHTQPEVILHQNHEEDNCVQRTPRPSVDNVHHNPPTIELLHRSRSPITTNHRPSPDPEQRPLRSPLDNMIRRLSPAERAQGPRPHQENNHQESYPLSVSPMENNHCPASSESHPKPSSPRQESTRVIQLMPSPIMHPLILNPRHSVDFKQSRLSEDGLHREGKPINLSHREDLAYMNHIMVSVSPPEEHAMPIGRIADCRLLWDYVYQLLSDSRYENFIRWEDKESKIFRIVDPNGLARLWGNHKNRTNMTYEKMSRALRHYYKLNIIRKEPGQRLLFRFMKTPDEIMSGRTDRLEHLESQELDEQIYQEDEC
How it was run: as §1

## CTCACA
[1]
  binding signal: 1.44 fold enrichment (6-mer frequency, TF over GST control)
[2]
  binding signal: 1.31 fold enrichment (6-mer frequency, TF over GST control)
[3]
  binding signal: 1.08 fold enrichment (6-mer frequency, TF over GST control)
[4]
  binding signal: 1.23 fold enrichment (6-mer frequency, TF over GST control)
[5]
  binding signal: 1.32 fold enrichment (6-mer frequency, TF over GST control)
[6]
  binding signal: 1.34 fold enrichment (6-mer frequency, TF over GST control)
[7]
  binding signal: 1.35 fold enrichment (6-mer frequency, TF over GST control)
[8]
  binding signal: 1.3 fold enrichment (6-mer frequency, TF over GST control)
[9]
  binding signal: 1.12 fold enrichment (6-mer frequency, TF over GST control)
[10]
  binding signal: 1.2 fold enrichment (6-mer frequency, TF over GST control)
[11]
  binding signal: 1.29 fold enrichment (6-mer frequency, TF over GST control)
[12]
  binding signal: 1.38 fold enrichment (6-mer frequency, TF over GST control)
[13]
  binding signal: 1.31 fold enrichment (6-mer frequency, TF over GST control)
[14]
  binding signal: 1.33 fold enrichment (6-mer frequency, TF over GST control)
[15]
  binding signal: 1.24 fold enrichment (6-mer frequency, TF over GST control)
[16]
  binding signal: 1.31 fold enrichment (6-mer frequency, TF over GST control)
[17]
  binding signal: 1.3 fold enrichment (6-mer frequency, TF over GST control)
[18]
  binding signal: 1.24 fold enrichment (6-mer frequency, TF over GST control)
